Experimental data reported in PubChem BioAssay (NCI).
Compounds without any hit were thinned out: in the full panel of roughly 83,000, 20% have a hit.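 The endpoint reported here, percent growth, reads 100 for growth as untreated, 0 for no net growth and -100 for all cells dead.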 Values without a mark were called inactive. Activity calls are given as the source filed them. The calls were made as follows: active = growth percent below 10; inactive = the rest.

Tests used:
Assay in all cases: NCI-60 one-dose screen, 48 h (100 = growth as untreated, 0 = no growth, -100 = all killed)
Settings in all cases: 10 µM unless noted
DU-145 prostate = tested on: DU-145 prostate
K-562 leukemia = tested on: K-562 leukemia
MALME-3M melanoma = tested on: MALME-3M melanoma
MDA-MB-231 breast = tested on: MDA-MB-231 breast
RXF 393 renal = tested on: RXF 393 renal
SF-268 CNS = tested on: SF-268 CNS
SF-295 CNS = tested on: SF-295 CNS
SF-539 CNS = tested on: SF-539 CNS
UACC-257 melanoma = tested on: UACC-257 melanoma
M14 melanoma = tested on: M14 melanoma
HCT-15 colon = tested on: HCT-15 colon
HT29 colon = tested on: HT29 colon
SNB-75 CNS = tested on: SNB-75 CNS
SNB-19 CNS = tested on: SNB-19 CNS
U251 CNS = tested on: U251 CNS
PC-3 prostate = tested on: PC-3 prostate
SK-MEL-5 melanoma = tested on: SK-MEL-5 melanoma
UACC-62 melanoma = tested on: UACC-62 melanoma
LOX IMVI melanoma = tested on: LOX IMVI melanoma
SK-MEL-28 melanoma = tested on: SK-MEL-28 melanoma

CSc1nnc(-c2cc3c([nH]c4ccccc43)c(-c3cccc(O)c3)n2)n1-c1ccccc1
growth (DU-145 prostate): 33.9% | growth (K-562 leukemia): 15.8% | growth (MALME-3M melanoma): 22.1% | growth (MDA-MB-231 breast): 34.6% | growth (RXF 393 renal): 9.95% (active) | growth (SF-268 CNS): 39.5% | growth (SF-295 CNS): 24.8% | growth (SF-539 CNS): -7.08% (active) | growth (UACC-257 melanoma): 59.9% | growth (M14 melanoma): 14.5% | growth (HCT-15 colon): 26.7% | growth (HT29 colon): 41.3% | growth (SNB-75 CNS): 5.14% (active) | growth (SNB-19 CNS): 38.6% | growth (U251 CNS): 32.3% | growth (PC-3 prostate): 29.9% | growth (SK-MEL-5 melanoma): 19.9% | growth (UACC-62 melanoma): 42.3% | growth (LOX IMVI melanoma): 33.1% | growth (SK-MEL-28 melanoma): 36.2%

O=CN1N=C(c2cccc(Nc3ccnc4cc(Cl)ccc34)c2)CC1c1ccccc1 (stereo not given)
growth (DU-145 prostate): 6.74% (active) | growth (K-562 leukemia): 18.3% | growth (MALME-3M melanoma): 53.2% | growth (MDA-MB-231 breast): 7.27% (active) | growth (RXF 393 renal): -5.98% (active) | growth (SF-268 CNS): 36.9% | growth (SF-295 CNS): 2.56% (active) | growth (SF-539 CNS): -7.47% (active) | growth (UACC-257 melanoma): 66.9% | growth (M14 melanoma): 23.6% | growth (HCT-15 colon): 19.6% | growth (HT29 colon): -2% (active) | growth (SNB-75 CNS): -9.35% (active) | growth (SNB-19 CNS): 40.3% | growth (U251 CNS): 16.9% | growth (PC-3 prostate): 24.2% | growth (SK-MEL-5 melanoma): 17.9% | growth (UACC-62 melanoma): 34.7% | growth (LOX IMVI melanoma): 20.6% | growth (SK-MEL-28 melanoma): 49.5%

COc1cc(/C=C2/C=C(c3ccccc3)N(CCc3ccc(S(N)(=O)=O)cc3)C2=O)cc(OC)c1OC
growth (DU-145 prostate): 109% | growth (K-562 leukemia): 93.6% | growth (MALME-3M melanoma): 84.2% | growth (MDA-MB-231 breast): 96.8% | growth (RXF 393 renal): 96.1% | growth (SF-268 CNS): 107% | growth (SF-295 CNS): 99.2% | growth (SF-539 CNS): 101% | growth (UACC-257 melanoma): 84% | growth (M14 melanoma): 89.8% | growth (HCT-15 colon): 100% | growth (HT29 colon): 94.7% | growth (SNB-75 CNS): 71.9% | growth (SNB-19 CNS): 101% | growth (U251 CNS): 87% | growth (PC-3 prostate): 44.2% | growth (SK-MEL-5 melanoma): 90.7% | growth (UACC-62 melanoma): 89.6% | growth (LOX IMVI melanoma): 101% | growth (SK-MEL-28 melanoma): 119%

COc1cc(/C=C/C(=O)c2ccc(F)cc2)ccc1OCCCCOc1ccc(/C=C/C(=O)c2c(C)nc3ccccc3c2C)cc1OC
growth (DU-145 prostate): 157% | growth (K-562 leukemia): 62.2% | growth (MALME-3M melanoma): 105% | growth (MDA-MB-231 breast): 91.5% | growth (RXF 393 renal): -10.5% (active) | growth (SF-268 CNS): 127% | growth (SF-295 CNS): 98.8% | growth (SF-539 CNS): 138% | growth (UACC-257 melanoma): 70.3% | growth (M14 melanoma): 103% | growth (HCT-15 colon): 96.5% | growth (HT29 colon): 100% | growth (SNB-75 CNS): 97.1% | growth (SNB-19 CNS): 110% | growth (U251 CNS): 83.3% | growth (PC-3 prostate): 93.2% | growth (SK-MEL-5 melanoma): 62.4% | growth (UACC-62 melanoma): 73.1% | growth (LOX IMVI melanoma): 90.2% | growth (SK-MEL-28 melanoma): 122%

COc1ccc(C(=O)N2c3ccccc3Sc3ccccc32)c(OC)c1
growth (DU-145 prostate): 9.99% (active) | growth (K-562 leukemia): 10.5% | growth (MALME-3M melanoma): 66.9% | growth (MDA-MB-231 breast): 38.4% | growth (RXF 393 renal): -0.69% (active) | growth (SF-268 CNS): 36.6% | growth (SF-295 CNS): 11.6% | growth (SF-539 CNS): -18.8% (active) | growth (UACC-257 melanoma): 77% | growth (M14 melanoma): -9.55% (active) | growth (HCT-15 colon): 19.2% | growth (HT29 colon): -0.815% (active) | growth (SNB-75 CNS): 18.5% | growth (SNB-19 CNS): 31.7% | growth (U251 CNS): 24.5% | growth (PC-3 prostate): 10.5% | growth (SK-MEL-5 melanoma): 19% | growth (UACC-62 melanoma): 13.8% | growth (LOX IMVI melanoma): 37.8% | growth (SK-MEL-28 melanoma): 57.9%

Cc1[nH]c(C(=O)Nc2ccccc2OC2CCNCC2)c(Cl)c1Cl
growth (DU-145 prostate): 16.4% | growth (K-562 leukemia): -2.5% (active) | growth (MALME-3M melanoma): -49.5% (active) | growth (MDA-MB-231 breast): -43.4% (active) | growth (RXF 393 renal): -85.4% (active) | growth (SF-268 CNS): 39.4% | growth (SF-295 CNS): -20.2% (active) | growth (SF-539 CNS): -94.1% (active) | growth (UACC-257 melanoma): 13.7% | growth (M14 melanoma): -51.6% (active) | growth (HCT-15 colon): 20.2% | growth (HT29 colon): -7.94% (active) | growth (SNB-75 CNS): -28.9% (active) | growth (SNB-19 CNS): 33.4% | growth (U251 CNS): -4.3% (active) | growth (PC-3 prostate): 43.1% | growth (SK-MEL-5 melanoma): -40.6% (active) | growth (UACC-62 melanoma): -79.9% (active) | growth (LOX IMVI melanoma): -88.3% (active) | growth (SK-MEL-28 melanoma): 18.9%

O=C(Nc1ccc(Oc2cccc(F)c2)c(Cl)c1)c1cccnc1
growth (DU-145 prostate): 21.8% | growth (K-562 leukemia): 16.2% | growth (MALME-3M melanoma): 47.2% | growth (MDA-MB-231 breast): 60.2% | growth (RXF 393 renal): 13.5% | growth (SF-268 CNS): 53.7% | growth (SF-295 CNS): 40.1% | growth (SF-539 CNS): 4.06% (active) | growth (UACC-257 melanoma): 56.1% | growth (M14 melanoma): 15.9% | growth (HCT-15 colon): 29.9% | growth (HT29 colon): 12.7% | growth (SNB-75 CNS): 7.85% (active) | growth (SNB-19 CNS): 42.6% | growth (U251 CNS): 32.5% | growth (PC-3 prostate): 24.6% | growth (SK-MEL-5 melanoma): -24% (active) | growth (UACC-62 melanoma): 31.2% | growth (LOX IMVI melanoma): 52.8% | growth (SK-MEL-28 melanoma): 54%

CC(=O)N1N=C(c2ccc(Nc3nc(Nc4ccccc4)nc(Nc4ccccc4)n3)cc2)CC1c1cccc([N+](=O)[O-])c1 (stereo not given)
growth (DU-145 prostate): 102% | growth (K-562 leukemia): 80.8% | growth (MALME-3M melanoma): 136% | growth (MDA-MB-231 breast): 73.7% | growth (RXF 393 renal): -0.925% (active) | growth (SF-268 CNS): 109% | growth (SF-295 CNS): 104% | growth (SF-539 CNS): 89.8% | growth (UACC-257 melanoma): 92.3% | growth (M14 melanoma): 94.8% | growth (HCT-15 colon): 110% | growth (HT29 colon): 100% | growth (SNB-75 CNS): 79.7% | growth (SNB-19 CNS): 86.1% | growth (U251 CNS): 97.7% | growth (PC-3 prostate): 80.6% | growth (SK-MEL-5 melanoma): 87.4% | growth (UACC-62 melanoma): 84% | growth (LOX IMVI melanoma): 86.9% | growth (SK-MEL-28 melanoma): 115%
